High-throughput results as filed in PubChem.
Rows were chosen to be rich in hits. Some 3.5% of all compounds tested hit in one or more screens of this group.
TRb-SRC2 inh = disrupts binding of human TR beta to SRC2. TRbeta-SRC2 peptide binding, fluorescence polarization; receptor liganded with 1 µM T3. P10828. 0.065% of 280,000 active. AID 1469. Potency, µM (highest dose often 106 µM), for inactives: at the highest dose activity change, negative = inhibition, usual class: inhibitors;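 note: plate controls were bound peptide for no effect and peptide without receptor for full effect; nearly all actives have a fitted effect of over 50% in size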
Target sequence (P10828 whole entry, looked up): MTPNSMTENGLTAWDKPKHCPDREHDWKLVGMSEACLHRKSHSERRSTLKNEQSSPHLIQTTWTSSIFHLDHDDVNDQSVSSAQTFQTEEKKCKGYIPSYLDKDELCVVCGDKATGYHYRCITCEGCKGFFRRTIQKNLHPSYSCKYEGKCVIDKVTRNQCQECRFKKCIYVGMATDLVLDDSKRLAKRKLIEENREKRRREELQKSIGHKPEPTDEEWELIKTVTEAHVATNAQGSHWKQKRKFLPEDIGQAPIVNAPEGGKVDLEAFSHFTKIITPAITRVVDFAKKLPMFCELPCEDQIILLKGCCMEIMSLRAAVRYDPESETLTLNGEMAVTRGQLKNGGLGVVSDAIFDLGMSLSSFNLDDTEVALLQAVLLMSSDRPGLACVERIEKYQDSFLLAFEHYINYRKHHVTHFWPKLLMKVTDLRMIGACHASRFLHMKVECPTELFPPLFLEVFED
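Quantitative HTS by FP: 0.6 uM TRb LBD, 20 nM labeled SRC2 20-mer, 1 uM T3, 5% DMSO; 5 hr ambient incubation; % activity per concentration and potencies from concentration series.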
KDM4E inh = blocks human JMJD2E demethylase activity | JMJD2E catalytic domain, FDH-coupled NADH fluorescence (FDH is formaldehyde dehydrogenase) | Potency, µM (titrated, usually from 57.1 µM), without a hit: top-dose activity change, negative = inhibition, most hits filed as inhibitors | AID 2147 | 1.6% of 230,000 active; active = well fitted inhibition curve with a large enough effect, not every such curve was filed as active; inconclusive = small, poorly fitted or top-dose-only effect, or another doubt; inactive = no such curve, though single readings can be large or run the other way;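 note: 0% = wells with enzyme and -100% = buffer wells without enzyme; nearly all actives have a fitted effect of over 50% in size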
Tau ThT inhib = inhibitors of human tau fibril formation, thioflavin T binding. 2.1% of 270,000 active. AID 1460. Potency, µM (doses to about 57.4 µM), inactives show at the highest dose activity, negative = inhibition, usual class: inhibitors. recombinant tau K18 P301L, heparin-induced fibrillization, ThT fluorescence; note: nearly all actives have a fitted effect of over 55% in size
Target sequence (P10636 561-689 P618L limits assumed): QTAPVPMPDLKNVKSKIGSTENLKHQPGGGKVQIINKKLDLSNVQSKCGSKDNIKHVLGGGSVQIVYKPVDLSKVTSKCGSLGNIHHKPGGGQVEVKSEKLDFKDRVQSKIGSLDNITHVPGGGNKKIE
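Tau K18 P301L fragment (15 uM unlabeled plus 0.24 uM Alexa 594-labeled) in 100 mM sodium acetate pH 7 with compound, fibrillization induced by 20 uM heparin for 6 hr at 37 C. Thioflavin T (30 uM) added, fluorescence read after 1 hr (ex 450, em 510 nm).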
Tau fluor counter = counter-screen for tau fibril formation inhibitors | tau K18 P301L Alexa594 fluorescence, heparin fibrillization | 0.93% of 280,000 active | Potency, µM (titrated, usually from 57.7 µM), for inactives: at the top dose activity change, negative = decrease | AID 1463; note: nearly all actives have a fitted effect of over 55% in size
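Human tau K18 P301L (15 uM unlabeled, 0.24 uM Alexa 594-labeled) in 100 mM sodium acetate pH 7 with 20 uM heparin, 6 hr at 37 C. ThT 30 uM added, 1 hr ambient; Alexa 594 FP and total fluorescence read at 555/632 nm.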
Tau FP inhib = inhibitors of human tau fibril formation | 0.39% of 280,000 active | P10636 | K18 P301L tau heparin fibrillization, Alexa594 FP, 6 h | Potency, µM (titrated, usually from 57.7 µM), for inactives: at the top dose activity, negative = inhibition, most hits filed as inhibitors; note: nearly all actives have a fitted effect of over 55% in size
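K18 P301L tau (15 uM unlabeled/0.24 uM Alexa 594-labeled, final) + compound + heparin 20 uM final; 100 mM NaOAc pH 7; 6 hr 37 C; ThT 30 uM final added, 1 hr RT; FP ex 555/em 632 nm.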
TexasRed fluor = Texas Red fluorescence interference in TRb-SRC2 counter-screen; TRb/SRC2 Texas Red total fluorescence interference; AID 1479; Potency, µM (doses to about 106 µM), without a hit: at the top dose fluorescence change, negative = quenching; 0.29% of 280,000 active; active = well fitted curve in either direction with a large enough effect; inconclusive = small, poorly fitted or top-dose-only effect
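Human TRb ligand-binding domain at 0.6 uM with 20 nM Texas Red SRC2 peptide in Tris buffer containing 1 uM T3 and 5% DMSO, incubated with compound 5 h at ambient temperature. Total fluorescence (555/632 nm) calculated as parallel + 2 × perpendicular.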
* hit, by the source's call; ? = inconclusive; nt = no result shown; ! = not confirmed by another sample; [ ] = remark or other dose. Unless noted, calls come from the whole dose curve; as a rule, active = well fitted curve in the direction sought with a large enough effect; inconclusive = small, poorly fitted or top-dose-only effect, or another doubt; inactive = no such curve, though single readings can be large; an effect the other way counts as inactive or inconclusive. Unless noted, % is set by controls: 0 for no effect and ±100 for the full control effect; potency is the fitted concentration of half-maximal effect.

SMILES | TRb-SRC2 inh | KDM4E inh | Tau ThT inhib | Tau fluor counter | Tau FP inhib | TexasRed fluor
Cc1cc(C(=O)NNC(=O)c2ccc(S(=O)(=O)N(C)C)cc2)c(C)o1 | -5%[53 µM] | 9% | 6% | 9% | 0% | -2%[53 µM]
Cc1cccc(/N=C/c2c(O)ccc3oc4c(c23)CCCC4)n1 | -3% | -23% | ? | -14% | -3% | -1%
O=c1c2c(nc3c(-c4ccc(Cl)cc4)c[nH]n13)CCCC2 | 6% | -9% | ? | -23% | 3% | 0%
O=C(C[n+]1ccc(C(=O)N/N=C/c2ccc(OCc3ccccc3)cc2)cc1)c1ccccc1 | -22% | 28µM* | 6.3µM* | ? | 0% | 0%
CC(=O)N/N=C/c1ccc([N+](=O)[O-])o1 | -2% | nt | nt | nt | nt | -1%
O=c1c(O)cccc2cc(O)c(O)c(O)c12 | 4% | 4µM* | 3.2µM* | 2.5µM*[quencher] | 11µM* | ?
O=C(Nc1ccc(S(=O)(=O)Nc2ncccn2)cc1)c1cccc(Cl)c1 | -2% | nt | ? | -17% | -4% | -4%
O=c1c2oc3ccccc3c2n(Cc2ccccc2)c(=O)n1Cc1ccco1 | 4% | nt | -8% | -10% | -4% | -2%
O=C(Cn1sc2ccccc2c1=O)NC12CC3CC(CC(C3)C1)C2 | -2% | -23% | 16µM* | -28% | 20µM* | 1%
NS(=O)(=O)c1ccc(N=Nc2c(-c3ccccc3)[nH]n(-c3nc(-c4ccccc4)cs3)c2=O)cc1 | -9% | -17% | 1.8µM* | 8.9µM*[quencher] | ? | 0%
COC(=O)c1ccc(N)cc1O | -1% | 7% | -8% | -8% | 0% | -1%
CCOC(=O)c1c(S(=O)(=O)NCC(=O)N2CCN(c3cc(C)ccc3C)CC2)c(C)n(C)c1C | -5% | nt | ? | -18% | 12% | -11%
CC(C)CC(=O)Nc1cccc(-c2nc3ccccc3[nH]2)c1 | -5% | ? | -5% | -17% | -19% | 0%
COCCN=c1scc(-c2ccccc2)n1/N=C/c1c[nH]c2ccccc12 | -6% | 0% | 13µM* | 10µM*[quencher] | ? | ?
Cn1c(Cc2ccccc2)nnc1SCC(=O)c1cccs1 | -1% | 2% | -10% | -10% | -13% | -2%
COc1ccc(NS(=O)(=O)c2ccc(N3CCCCS3(=O)=O)cc2)cc1Cl | -2% | nt | 7% | -17% | -8% | 0%
CC1=CC(C)(C)Nc2ccc(OC(=O)CN3C(=O)c4ccccc4C3=O)cc21 | -2% | 0% | ? | 16µM*[quencher] | -1% | -7%
COc1ccc(OC)c(Nc2nc(-c3sc(N)nc3C)cs2)c1 | -1% | -12% | 11µM* | 14µM*[quencher] | -9% | -4%
COc1cc(/C=N/Nc2nc3ccccc3[nH]2)ccc1O | 7% | ? | 5µM* | ? | ? | -11%
O=S(=O)(c1ccc2nc(Nc3ccc(F)cc3)ccc2c1)N1CCCC1 | 1% | nt | ? | ? | -14% | -1%
NC(=O)c1cc[n+](CC2=C(C(=O)O)N3C(=O)C(NC(=O)C(c4ccccc4)S(=O)(=O)[O-])C3SC2)cc1 (configuration not stated) | 1% | ? | ? | -16% | ? | 0%
Cc1cc(N2CCN(C)CC2)nc2ccc(NC(=O)c3ccc4c(c3)OCO4)cc12 | 16% | ? | ? | ? | 14% | -6%
O=[N+]([O-])c1cc(C2Nc3cccc4cccc(c34)N2)ccc1Cl | -3% | ? | 18µM* | 18µM*[quencher] | ? | -5%
C/C(=N\NC(N)=S)c1ccc(-n2ccnc2)cc1 | 5% | -2% | ? | 0% | -3% | 0%
CCCc1cc(=O)[nH]c(SCC(=O)CSc2nc(CCC)cc(=O)[nH]2)n1 | -1% | -3% | 16µM* | -26% | ? | -3%
SMILES | TRb-SRC2 inh | KDM4E inh | Tau ThT inhib | Tau fluor counter | Tau FP inhib | TexasRed fluor
O=C(Nc1nnc(N2CCCC2)s1)Nc1cc(F)ccc1F | -3% | nt | 2% | 2% | -7% | -1%
COc1ccc(NCC(=O)N/N=C/C=C\c2ccccc2)cc1 | -3% | -4% | 0% | -4% | 3% | 11%
O=C1C(NS(=O)(=O)c2cccs2)=C(N2CCN(c3cccc(Cl)c3)CC2)C(=O)c2ccccc21 | 0% | -17% | 4µM* | 8.9µM*[quencher] | ? | 2%
Cc1ccc(CNc2ccc3c(c2)OCO3)c(C)c1 | 1% | ? | 13µM* | ? | ? | 5%
O=C(C1=C[C@@H]2[C@H]3C(=O)N(c4ccc(Cl)cc4)C(=O)[C@H]3[C@@H](C(=O)c3ccc(Cl)cc3)N2C=C1)c1ccccc1 | -8% | 6% | 14µM* | ? | -19% | -1%
N#C/C(=C\c1ccc(N2CCOCC2)o1)c1nc2ccccc2[nH]1 | nt | ? | 7.9µM* | ? | -11% | nt
CSc1nnc(C)c(/C=C/Nc2ccc(Cl)cc2)n1 | -1% | -8% | 16µM* | -30% | 8% | -8%
COc1ccc(C(=O)/C=C/c2ccc(N(C)C)cc2)c(OC)c1 | 2% | -3% | ? | 14µM*[quencher] | -3% | -2%
CCc1ccc(Nc2ccc(C(N)=O)cc2[N+](=O)[O-])cc1 | -2% | -8% | 13µM* | ? | 12% | 1%
COC(CNC(=O)c1ccc2c(c1)ncn2-c1cccc(F)c1)OC | -1% | 5% | -4% | -5% | 2% | -2%
O=C(CCNc1ccc(Cc2ccncc2)cc1)c1cccc([N+](=O)[O-])c1 | -3% | -8% | ? | 16µM*[quencher] | ? | -2%
CCc1ccc(OCC(=O)NCC(c2ccc(OC)cc2)N2CCOCC2)cc1 (configuration not stated) | -1% | nt | 2% | -9% | 5% | -11%
CCOC(=O)c1ccc(CN(Cc2ccc(F)cc2)S(=O)(=O)c2cc(C(=O)Nc3cccc(C(F)(F)F)c3)ccc2F)cc1 | 1% | nt | 7% | 0% | 14µM* | -3%
O=C(Nc1ccc(-c2nc3cc(Cl)ccc3o2)cc1)c1cc2ccccc2o1 | ? | nt | -4% | -1% | -6% | 22%
O=S1(=O)[C@H]2CC3O[C@]2(C[C@@H]3c2ccc(F)cc2)CN1Cc1ccc(Cl)cc1 | 5% | -1% | -6% | -17% | -2% | 0%
CC(=O)N1N=C(c2ccc(C)cc2)CC1c1cn(-c2ccccc2)nc1-c1cccs1 (configuration not stated) | -7% | nt | ? | -22% | -2% | 100µM*[quencher]
COc1cc(/C=C2/C(=O)NN(c3cccc(C)c3)C2=O)ccc1OC(=O)c1ccco1 | 15% | -6% | ? | ? | ? | 2%
COc1ccc(C2C(C#N)=C(N)Oc3c2sc2nc(C)cc(C)c32)cc1 (configuration not stated) | -11% | ? | 25µM* | ? | ? | -4%
CCOC(=O)N1CCc2c(sc3c2c(=O)n(Cc2ccccc2)c(=O)n3CC(=O)Nc2ccc(F)cc2)C1 | 3% | nt | 8% | ? | 10µM* | 0%
c1csc(-c2ccnc3ncnn23)c1 | 2% | ? | 0% | 7% | 3% | -1%
